From the supplement of paper PMC10941209 come the findings set out here.

Unmarked numbers belong to inactive results.

This assay has as its system Toxoplasma gondii RH 2F1 tachyzoites (intracellular in HFF). The assay is described as follows: parasite survival relative to DMSO control; higher = less antiparasitic activity, active = 20 or less. The settings on record: 1 µM; 72 h. An outline of the steps:
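Intracellular Toxoplasma gondii RH-2F1 tachyzoites, which express β-galactosidase, were grown in HFF cells (5 × 10^3 cells/well, 96-well plates) infected with 5 × 10^3 parasites in D2 medium for 3 h, then treated with compound at 1 μM for 72 h at 37°C in 5% CO2. Cells were lysed for 15 min, then CPRG was added and absorbance read at 570 nm after 30 min. Survival is the signal as a percentage of DMSO-treated infected controls, from 2 or more biological replicates.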
On to `Fc1cccc(Cl)c1C1CC(c2ccc(Cl)cc2)Nc2nnnn21` (stereo not given), for which the parasite survival is 79.9%.
The figure for `NC[C@H]1O[C@H](O[C@H]2[C@H](O)[C@@H](O[C@H]3O[C@H](CO)[C@@H](O)[C@H](N)[C@H]3O)[C@H](N)C[C@@H]2N)[C@H](N)C[C@@H]1O` is 48.9%; for `C=CCN(C(=O)OCc1ccc([N+](=O)[O-])cc1)C1CCN(CC[C@](C)(CN(C)S(=O)(=O)c2ccccc2)c2ccccc2)CC1` it is 35.5%.
The figure for `C[C@@H](NC(=O)c1ccccc1-c1ccccc1)B(O)O` is 43.9%; for `COc1ccc(COc2cc3oc(=O)c4cc(C(C)O)ccc4c3cc2OC)cc1` (stereo not given) it is 57%; for `CCOc1ccc(/C=N/NC(=O)C2CC2c2ccc(C(C)(C)C)cc2)cc1OCC` (stereo not given) it is 51.6%.
Then `CCOC(=O)/C=C/[C@H](C[C@@H]1CCNC1=O)NC(=O)[C@@H](CC(=O)[C@@H](NC(=O)c1cc(C)on1)C(C)C)Cc1ccc(F)cc1`, with 48.2%; and `N#CCN1C(=O)COc2cc(F)c(N3C(=O)c4ccccc4C3=O)cc21`, with 67.4%.
As to `NC(=O)c1ccc(I)c([N+](=O)[O-])c1`, the parasite survival is 59.1%.
In the case of `Cc1cccc(CC(=O)N[C@H]2CCOC2=O)c1`, the parasite survival was 38.3%.
With `COc1ccc(NC(=O)CC2Sc3ncnn3C2=O)cc1` (stereo not given), the parasite survival is 22.1%.
The figure for `CCOC(=O)N1CCN(c2ccc(Cl)cc2)CC1` is 54.3%; for `COc1ccc(C2CNC(=O)C2)cc1OC1CCCC1` (stereo not given) it is 69.8%; for `N#Cc1c(F)c(Cl)c(NCc2ccccc2)c(C#N)c1F` it is 31.9%.
Then `C[C@H](NC(=O)C(=O)Nc1ccccc1C(C)(C)C)C(=O)N[C@@H](CC(=O)O)C(=O)COc1c(F)c(F)cc(F)c1F`, with 6% (active); and `NCCCc1ccccc1C(=O)Nc1ncc([N+](=O)O)s1`, with 47.9%.
Turning to `Oc1cccc(C(Nc2nccs2)c2ccc3cccnc3c2O)c1` (stereo not given), the parasite survival is 2.96% (active).
With `CCC(C)(C)c1ccc(CC(C)CN2C[C@@H](C)O[C@@H](C)C2)cc1` (stereo not given in full), the parasite survival is 35.1%.
The figure for `CN(Cc1ccc(C(C)(C)C)cc1)Cc1cccc2ccccc12` is 37.9%; for `CN(C/C=C/C#CC(C)(C)C)Cc1cccc2ccccc12` it is 41.6%.
Then `CC(C)Oc1cccc(NC(=O)c2ccccc2C(F)(F)F)c1`, with 74.1%.
Then `CC1(C)[C@H](C(=O)O)N2C(=O)C[C@H]2S1(=O)=O`, with 35.7%; and `CC(C)(C)c1ccc(Oc2ccc(N)cc2)cc1`, with 81.4%.
With `NS(=O)(=O)c1ccc(NC(=O)NC(c2ccccc2)c2ccccc2)cc1`, the parasite survival was 32%.
As to `NC(=O)c1cnccn1`, the parasite survival was 52.5%.
The figure for `Cc1nc(N(C)C(=O)Cc2ccc(-c3ccccn3)cc2)sc1S(N)(=O)=O` is 72.8%; for `O=c1ccc2ncc(=O)n3c2n1CC3CN1CCC(NCc2cc3c(cn2)OCCC3)CC1` (stereo not given) it is 44.7%.
The figure for `CC(C)Cn1c(=O)n(C)c(=O)c2c(-c3cncn3C)n(Cc3cccc4ccccc34)nc21` is 68.5%; for `CN(C)CCCOc1ccc(-c2ccc3ncc4c(c3c2)n(C2CCOCC2)c(=O)n4C)cn1` it is 50.5%.
In the case of `Fc1ccc2c(/C=C/c3cccnc3)c[nH]c2c1`, the parasite survival was 29.1%.
Regarding `CCO/N=C/c1ccc(OCCCCN2CCN(c3ccncc3)C2=O)cc1`, the parasite survival is 47.7%.
The figure for `COc1cc(C(C)(C)CCCC(C)C)cc(OC)c1OC` is 36.9%; for `O=C(O)CCNC(=O)c1ccccc1` it is 50.8%; for `C=C(C)[C@@H]1CC[C@]2(C(=O)O)CC[C@]3(C)[C@H](CC[C@@H]4[C@@]5(C)CC[C@H](O)C(C)(C)[C@@H]5CC[C@]43C)[C@@H]12` it is 46.6%.
Turning to `CC(=O)O[C@H]1C[C@@]2(C)[C@@H](C[C@@H](O)[C@H]3[C@@]4(C)CC[C@@H](O)[C@@H](C)[C@@H]4CC[C@@]32C)/C1=C(\CCC=C(C)C)C(=O)O`, the parasite survival is 48.4%.
The figure for `CCc1ccc(C2CC(C(F)(F)F)n3ncc(C(=O)NCc4ccc(OC)cc4)c3N2)cc1` (stereo not given) is 25.4%; for `O=C1CCC(N2C(=O)c3ccccc3C2=O)C(=O)N1` (stereo not given) it is 58.1%.
Then `CO/N=C(\C(=O)N[C@@H]1C(=O)N2C(C(=O)OCOC(=O)C(C)(C)C)=C(/C=C\c3scnc3C)CS[C@H]12)c1csc(N)n1`, with 54.4%; and `COc1cccc(N2CCN(C3=Nc4c(F)cccc4[C@H](CC(=O)O)N3c3cc(C(F)(F)F)ccc3OC)CC2)c1`, with 41.2%; and `NC(=O)c1cnc2ccc(S(=O)(=O)c3ccccc3)cc2c1Nc1ccc(O)cc1`, with 43%.
